# Measurements reported in PubChem BioAssay (EPA / NIEHS).
# Values joined by “and” are separate entries in the source; they are usually repeats but may differ in a detail not shown here. Identical values can stand only once. Some structures have more than one record in an assay (separate samples or runs), and their calls can disagree. Active and inactive are the calls of the source. The calls were made as follows: active = hit-call score of the fitted dose curve at least 0.9, where 1 is the maximum; inactive = score below 0.9.
# Read-out: Vascular cell adhesion molecule 1 (VCAM1), VCAM1 (gene 7412)
# Experiment: BSK_4H_VCAM1: BioMAP Diversity Plus: 4H Assay for Vascular cell adhesion molecule 1 (VCAM1) Biomarker Activity (AID 2283033)
# Conditions: primary human endothelial cells (HUVEC); actives raise or lower the signal
# Experimental: BSK_4H is a cell-based, multiplexed-readout assay that uses umbilical vein endothelium, a human vascular primary cell, with measurements taken at 24 hours after chemical dosing in a 96-well plate.BSK_4H_VCAM1 is an assay component measured in the BSK_4H assay. It measures VCAM-1 antibody related to regulation of gene expression using ELISA technology.Data from the assay component BSK_4H_VCAM1 was analyzed into 1 assay endpoint. This assay endpoint, BSK_4H_VCAM1, was analyzed with bidirectional fitting relative to DMSO as the negative control and baseline of activity. Using a type of binding reporter, gain or loss-of-signal activity can be used to understand changes in the signaling as they relate to the gene VCAM1. Furthermore, this assay endpoint can be referred to as a primary readout, because this assay has produced multiple assay endpoints where this one serves a signaling function. To generalize the intended target to other relatable targets, this assay endpoint is annotated to the cell adhesion molecules intended target family, where the subfamily is Immunoglobulin CAM.
# The levels of cell surface (or secreted, indicated by the prefix "s") biomarker endpoints were measured by ELISA. Overt cytotoxicity to cells in confluent adherent cultures (all systems other than the BT system) was assessed by measuring total protein levels using sulforhodamine B (SRB) staining in parallel cultures at the time of biomarker measurements, indicated as SRB endpoints. For proliferation assays for adherent cell types, individual cell types are cultured at sub-confluence and relative cell numbers quantified by SRB staining at time points optimized for each system (48 h: 3C and CASM3C systems; 72 h: BT and HDF3CGF systems; 96 h: SAg system). SRB was performed by staining cells with 0.1% SRB after fixation with 10% TCA and reading wells at 560 nm.Viability and proliferation of PBMC (T cells) was quantified by Alamar Blue reduction for the SAg and BT systems. For PBMC viability (referred to as PBMC Cytotoxicity within the assay endpoint names), cells were plated (75,000/well in a 96-well plate) and then chemical samples added for 1 h before addition of activators, SEB and TSST-1 (20 ng/mL final concentration each). Cells were incubated for 90 h. Then, Alamar Blue (20 uL/well) (Invitrogen, Cat DAL1100) was added for 6 h, and the plates were read with a fluorescence microplate reader at 546/580 nm (excitation/emission). For PBMC proliferation, cells were plated and activated as above but incubated for only 16 h prior to addition of Alamar Blue. Plates were read after 6 h.
SMILES,AC50,outcome
c1ccc(Sc2ccccc2)cc1,31.3 µM (active),
C[C@]12CC[C@@H]3c4ccc(O)cc4CC[C@H]3[C@@H]1CC[C@@H]2O,,inactive
CCCCN(CCO)CCO,,inactive
CC(C)(C)c1cccc(O)c1,,inactive
CCCO[Si](OCCC)(OCCC)OCCC,,inactive
CC(=O)CCC=C(C)CCC=C(C)C,28.9 µM (active),
CC(=O)c1ccc(C)cc1,,inactive
O=C(O)C(F)(F)C(F)(F)C(F)(F)C(F)(F)C(F)(F)C(F)(F)C(F)(F)C(F)F,,inactive
CCCCCCCCCCCCS,11.2 µM (active),
OCC(F)(OC(F)(F)C(F)(OC(F)(F)C(F)(F)C(F)(F)F)C(F)(F)F)C(F)(F)F (stereo not given),2.41 µM (active),inactive
CCCCCCCC1CCCC1=O (stereo not given),31.5 µM (active),
CC1=CC(C)C(C=O)C(C)C1 (stereo not given) (tested in a mixture with another compound),,inactive
CC(C)(CO)CO,,inactive
CC1(C)[C@H](C=C(Cl)Cl)[C@H]1C(=O)OCc1cccc(Oc2ccccc2)c1,,inactive
CC=CC(=O)C1=C(C)C=CCC1(C)C,,inactive
COC(=O)c1ccc(C(=O)OC)cc1,,inactive
C=CC(=O)OCC(CO)(COC(=O)C=C)COC(=O)C=C,0.302 µM (active),
O=S(=O)(O)C(F)(F)C(F)(F)OC(F)(F)C(F)(F)F,,inactive
C=C1CC/C=C(\C)CC[C@@H]2[C@@H]1CC2(C)C,29.8 µM (active),
O=S1(=O)CC(Cl)(Cl)C(Cl)(Cl)C1,0.582 µM (active),

SMILES,AC50,outcome
CC(=O)OCC=C(C)CCC=C(C)CCC=C(C)C,,inactive
CCOC(=O)C=Cc1ccccc1,,inactive
COc1ccccc1NC(=O)CC(C)=O,,inactive
C=C(F)C(=O)OC(C(F)(F)F)C(F)(F)F,,inactive
c1ccc2c(c1)-c1ccc3ccc4cccc5cc-2c1c3c45,3.53 µM (active),
CC(C)CCCC(C)(C)O,,inactive
c1ccc(OCCOc2ccccc2)cc1,,inactive
CCOC(=O)CCCCCCCCC(=O)OCC,,inactive
C=C(C)C(=O)OCCC(F)(F)C(F)(F)C(F)(F)C(F)(F)C(F)(F)C(F)(F)C(F)(F)C(F)(F)F,,inactive
C=C(C)C(N)=O,,inactive
CCn1cc(C(=O)O)c(=O)c2ccc(C)nc21,,inactive
O=C(c1ccc(OCCN2CCCCC2)cc1)c1c(-c2ccc(O)cc2)sc2cc(O)ccc12,34.5 µM (active),
CC(=O)OC(C)(C)C1CC=C(C)CC1 (stereo not given),35 µM (active),
CCC(=O)OCC=Cc1ccccc1,,inactive
CC/C(=C(\c1ccccc1)c1ccc(OCCN(C)C)cc1)c1ccccc1,8.4 µM (active) and 8.08 µM (active),
CCCCOCCOCCO,,inactive
O=C(O)C(F)(F)OC(F)(F)C(F)(F)OC(F)(F)C(F)(F)C(F)(F)C(F)(F)F,,inactive
OCCN1CCOCC1,,inactive
O=C1OC2(c3ccc(O)cc3Oc3cc(O)ccc32)c2ccccc21,,inactive
